Among all 220,000 compounds or so, about 800 (0.36%) were called active. The full list was thinned out, with actives kept by preference. Unmarked numbers belong to inactive results. Rule as the data show it: active = activation above about 33% (passing the limit was not always enough); inactive = the rest.
Target: Neuropeptide Y receptor type 1 (Homo sapiens) (UniProt P25929)
Experiment: NPY-Y1 receptor potentiators or agonists, primary screen, cell-based (AID 1304);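 also: cells stimulated with NPY at EC10 then isoproterenol at EC100; 0% = low agonist plus stimulus and 100% = saturating agonist plus stimulus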
Details: NPY-Y1 expressing cells, potentiator/agonist activation; at 3.6 µM; stronger effect = higher value

Sequence of Neuropeptide Y receptor type 1 (Homo sapiens) (P25929 whole entry, looked up): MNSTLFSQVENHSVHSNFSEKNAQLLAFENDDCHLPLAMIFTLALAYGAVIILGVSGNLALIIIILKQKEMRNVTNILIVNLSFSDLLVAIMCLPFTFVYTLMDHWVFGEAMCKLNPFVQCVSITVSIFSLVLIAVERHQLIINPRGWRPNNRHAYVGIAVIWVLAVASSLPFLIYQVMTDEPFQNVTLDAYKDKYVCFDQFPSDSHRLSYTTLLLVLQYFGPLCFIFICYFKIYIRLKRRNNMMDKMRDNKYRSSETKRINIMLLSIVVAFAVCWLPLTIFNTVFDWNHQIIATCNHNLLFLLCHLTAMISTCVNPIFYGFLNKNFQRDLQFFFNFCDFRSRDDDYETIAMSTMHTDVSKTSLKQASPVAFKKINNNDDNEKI

**Q.** `CC(C)NC(=O)c1ccc(Sc2ccccc2)c([N+](=O)[O-])c1` was tested. Which activation did it give?
**A.** 4.46%

**Q.** `O=C(CSc1nnc(-c2ccncc2)n1-c1ccc(Cl)cc1)Nc1ccc(C(=O)O)cc1` was tested. Which activation did it give?
**A.** -5%

**Q.** For `CN1C(=O)c2ccccc2C(C(=O)NCCCN2CCCC2)C1c1c[nH]c2ccccc12` (stereo not drawn), which activation is on record?
**A.** 51.1% (active)

**Q.** How did the activation turn out when `O=C(c1cc(COc2c(F)cccc2F)on1)N1CCSCC1` was run?
**A.** 3.08%

**Q.** How did the activation turn out when `CC(=O)c1sc(NC(=O)c2ccc(C)cc2)nc1C` was run?
**A.** 5.15%

**Q.** For `CC(=O)c1ccc(-c2nnc(CCC(=O)N(C)Cc3cnc4ccccn34)o2)s1`, which activation is on record?
**A.** 10.1%

**Q.** Which activation does the source give for `O=c1[nH]oc(O)c1-c1ncc(C(F)(F)F)cc1Cl` here?
**A.** 7.56%

**Q.** For `CCOc1ccc(C2NC(=S)NC3=C2CCc2ccccc23)cc1` (stereo not drawn), which activation is on record?
**A.** 10.5%

**Q.** With `CCNS(=O)(=O)c1ccc(NC(=O)Nc2cccc(C(F)(F)F)c2)cc1` as the molecule, how does the activation read?
**A.** 47.1% (active)

**Q.** `CC(NS(=O)(=O)c1ccccc1)c1n[nH]c(=S)n1-c1ccccc1` (stereo not drawn) was tested. Which activation did it give?
**A.** 30%

**Q.** Which activation does the source give for `Cc1nnc(SC(C(=O)c2ccccc2)c2ccccc2)[nH]c1=O` (stereo not drawn) here?
**A.** -19.4%

**Q.** For `O=C(c1cc(-c2ccc(O)cc2)on1)N1CCCc2ccccc21`, which activation is on record?
**A.** -13.9%

**Q.** How did the activation turn out when `CSc1nc(-c2ccco2)nn1C(=O)c1ccccc1Cl` was run?
**A.** 56.1% (active)

**Q.** How did the activation turn out when `CC(=O)c1cccc(NC(=O)Nc2ccc(C)cc2)c1` was run?
**A.** -1.32%

**Q.** Which activation does the source give for `COc1ccc(/C=N/NC(=O)Nc2ccc3nsnc3c2)c(OC)c1` here?
**A.** 7.9%

**Q.** With `CCCCNC(=O)Nc1c(C)cc(SC#N)cc1C` as the molecule, how does the activation read?
**A.** -6.72%

**Q.** For `COc1cc(N2C(=O)CC3(CCCC3)CC2=O)cc(OC)c1OC`, which activation is on record?
**A.** -14.9%

**Q.** `CCOC(=O)c1c(C)nc2c(c1C)c(=O)oc1ccccc12` was tested. Which activation did it give?
**A.** -22%

**Q.** Which activation does the source give for `COc1cccc2sc(N(CCCN(C)C)C(=O)C(c3ccccc3)c3ccccc3)nc12` here?
**A.** 103% (active)

**Q.** `CCCOCC(O)CC(CC)C(=O)NNC(=S)Nc1ccccc1` (stereo not drawn) was tested. Which activation did it give?
**A.** -8.03%

**Q.** How did the activation turn out when `CCOC(=O)C1(S(=O)(=O)c2ccccc2)CCN(Cc2ccccc2)CC1` was run?
**A.** 3.32%

**Q.** Which activation does the source give for `Cc1ccccc1OCC(O)CN1CCN(c2ccccn2)CC1` (stereo not drawn) here?
**A.** 29.6%

**Q.** For `O=C(/C=C/c1ccc(OCc2c(F)cccc2Cl)cc1)N1CCOCC1`, which activation is on record?
**A.** -15.1%

Reference: PubChem BioAssay AID1304 (The Scripps Research Institute Molecular Screening Center, 2008)
